Measured values as given in PubChem BioAssay (NCI).
About 83,000 compounds went through this panel and 20% of them were active in at least one assay; those are over-represented in the sample as a whole.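 Treatment: one concentration, 48 hours, 96-well format. Scoring: percent growth, with anything below 10 considered active.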 Active and inactive are the calls of the source.

System: UO-31 renal
Test: NCI-60 one-dose screen, 48 h (100 = growth as untreated, 0 = no growth, -100 = all killed)
Settings: 10 µM unless noted
Method: Growth inhibition of the UO-31 human tumor cell line is measured as a screen for anti-cancer activity. Cells are grown in 96 well plates and exposed to the test compound for 48 hours. Compounds are tested at a single concentration, which is 10^-5 M for most compounds. The reported endpoint is percent growth (GI% or GIPRCNT), where numbers from 0 - 100% represent growth inhibition, and numbers from -100% - 0 represent cell death. For example, a value of 40 represents 60% growth inhibition. A value of 0 means no net growth occurred over the course of the experiment. A value of -40 indicates 40% of cells at the beginning of the experiment died by the end of the experiment. A value of -100 means all cells are dead at the end of the experiment.
NCI-60 Human Tumor Cell Lines Screen was performed using the standard one-dose NCI protocol, which is described in more detail at https://dtp.cancer.gov/discovery_development/nci-60/default.htm.
Compounds with GIPRCNT values below 10 were considered active. Activity score was based on GIPRCNT using the following formula: […]
Score is 0 for GIPRCNT values of 100 or above, 50 for GIPRCNT values of 0, and 100 for GIPRCNT values of -100.

Compound	growth
CCOC(=O)c1c2ncccc2n2c(=O)n(-c3ccc(Cl)cc3)nnc12	61% (inactive)
Nc1cc2ccncc2c2ccccc12	51.6% (inactive)
O=C(NC(Cc1ccccc1)C(=O)CCl)OCc1ccccc1 (stereo not given)	59.6% (inactive)
CCOC(=O)C(=Cc1ccccc1F)C(=O)OCC	87.7% (inactive)
O=C(O)c1ccc(=O)[nH]n1	88.3% (inactive)
CNc1cc2nc3cc(NC)c(C)cc3cc2cc1C	34.5% (inactive)
OC(c1cccc(C(F)(F)F)c1)c1cnccc1NC1CCCCCC1 (stereo not given)	28.7% (inactive)
COc1cc(/C=N/N(C)C)ccc1O	89.1% (inactive)
Cc1cc2cc3cc(C)c(N(C)C)cc3nc2cc1N(C)C	59.1% (inactive)
COc1cnc2c(c1)C(=O)c1c-2n(CCCN2CCN(C)CC2)c(=O)c2cc([N+](=O)[O-])ccc12	-86.6% (active)
COc1ccc(C/C(C)=C(\c2ccc(OCCN3CCCCCC3)cc2)c2ccc(OC(=O)C3CCCCC3)cc2)cc1	38.6% (inactive)
Oc1cc(O)c2c(=S)cc(-c3ccc(Cl)cc3)oc2c1	18% (inactive)
C(=N\Nc1ccccn1)/c1ccccn1	-10.7% (active)
Fc1ccc(Cc2ccc(F)cc2)cc1	79.7% (inactive)
C=C1C(=O)O[C@H]2[C@H]1CC/C(Cn1cc(Cc3c[nH]c4ccccc34)nn1)=C\CC[C@@]1(C)O[C@@H]21	-71.1% (active)
O=[N+]([O-])c1cccc(-c2nc3sccn3c2-c2ccnc(NCCNS(=O)(=O)c3ccc(C(F)(F)F)cc3)n2)c1	17.3% (inactive)
COc1cc(-c2cc(-c3nc4ccc(Cl)cc4[nH]3)[nH]n2)cc(OC)c1OC	20.6% (inactive)
C[C@@H]1CC[C@@H]2[C@@H]1[C@H](OC(=O)/C=C/c1ccccc1)[C@]1(C3CCCCC3)C[C@@H](OC(=O)CO)[C@@]2(C)O1	-51.7% (active)
Nc1cccc(NC(=O)C(=O)Nc2cccc(N)c2)c1	84.4% (inactive)
Nc1c(C(=O)Nc2cccc3c2OCCO3)sc2nc3c(cc12)C(=O)CCC3	53% (inactive)

Compound	growth
COc1cccc(-c2cn3c(ccc4ccccc43)n2)c1	37.2% (inactive)
Nc1c(C(=O)Nc2ccccc2)sc2nc3c(cc12)CN(CCc1ccccc1)CC3	80.3% (inactive)
N#CC1=C(N)Oc2c(ccc3ccccc23)C1c1cccs1 (stereo not given)	46.5% (inactive)
CCOC(=O)C12CCCC1=CC(=O)CC2 (stereo not given)	85.3% (inactive)
CCn1cc2c(cc1=O)-c1nc3ccccc3c3ccnc(c13)C2=O	42.5% (inactive)
O=C1C=CC(=O)c2c1nc1n2CCCC1	91.1% (inactive)
O=C1/C(=C/c2ccc(F)cc2)CN(C(=O)CCN2CCC(=NO)CC2)C/C1=C\c1ccc(F)cc1	-100% (active)
COc1cc2c(c(OC)c1OC)-c1ccc(N=NC(N)=S)c(=O)cc1[C@@H](NC(C)=O)CC2	60.9% (inactive)
COc1ccc2[nH]c(=O)c(/C=C/C(=O)c3ccc(Nc4nccc(-c5ccc6ccccc6c5)n4)cc3)cc2c1	93.2% (inactive)
O=C(CN1CCOCC1)Nc1ccc(Cn2nnc3c2C(=O)c2nnn(Cc4ccc(NC(=O)CN5CCOCC5)cc4)c2C3=O)cc1	85.3% (inactive)
COc1ccc(S(=O)(=O)NCCCNc2nccc(-c3c(-c4cccc(N)c4)nc4sccn34)n2)cc1	76.4% (inactive)
CC(=O)Oc1ccc(Nc2c3ccccc3nc3ccccc23)cc1	-16.4% (active)
N=c1c2ccccc2nc2n1CCCCC2	89.7% (inactive)
O=c1[nH]c(-c2ccccn2)nc2sc3c(c12)CCCCC3	32.6% (inactive)
CC(C)Oc1nc2c(c(=O)n(C)c(=O)n2C)n1C	91.3% (inactive)
Nc1nc(SCc2ccccc2)c2ncn(C3CCCC3)c2n1	89.9% (inactive)
Cc1ccc(-c2nc(/C=N/Nc3cc(C)nc4ccc(Cl)cc34)c(C)o2)cc1	-99.7% (active)
COc1cc2cc(COc3nccc(-c4ccc(Cl)cc4)n3)c(=O)[nH]c2cc1OC	67.2% (inactive)
O=[N+]([O-])c1cccc(-c2nc3sccn3c2-c2ccnc(NCCCNS(=O)(=O)c3ccc(Br)cc3)n2)c1	22.7% (inactive)
O=c1c(/C=C/c2ccco2)nnc(SCCN2CCOCC2)n1/N=C/c1ccc([N+](=O)[O-])cc1	71.3% (inactive)
